This passage reports difference results from the supplement of paper PMC11026393.

The structures appear in SMILES notation.

In this assay the test system is H1299. In words: difference in mean normalized H2B-mRuby nuclear fluorescence intensity relative to DMSO control (normalized intensity difference (DMSO = 0)); higher = stronger increase in transgene reporter fluorescence. The settings on record: 24 h. As for the experimental part: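 Cancer cell lines stably expressing H2B-mRuby2 from a lentiviral PGK promoter were treated with each drug for 24 h and imaged on a Leica DMI8 (ex 541-551 / em 565-605 nm). Nuclei were segmented in CellProfiler. The value is the difference in mean per-nucleus normalized H2B-mRuby intensity versus DMSO-treated cells (about 3 repeats x 4 fields). Doxorubicin is itself fluorescent. Dasatinib is in nM.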

`Cc1sc2c(c1C)C(c1ccc(Cl)cc1)=N[C@@H](CC(=O)OC(C)(C)C)c1nnc(C)n1-2` (concentration unit: uM): the difference reads like this: (concentration: 0.1) 0.176; (concentration: 0.5) 0.367; (concentration: 1) 0.441; (concentration: 5) 0.532; (concentration: 10) 0.625.
As to `CN[C@@H]1C[C@H]2O[C@@](C)([C@@H]1OC)n1c3ccccc3c3c4c(c5c6ccccc6n2c5c31)C(=O)NC4` (concentration unit: nM), the difference (concentration: 5) was -0.113; the difference (concentration: 10) is -0.185; the difference (concentration: 25) is -0.17; the difference (concentration: 100) was 0.0873; the difference (concentration: 500) came out at 0.138.
